Measurements reported in the supplement of paper PMC10941209.

Test system: HFF
Assay: cell viability relative to DMSO control; higher = less cytotoxic
Conditions: 1 µM; 72 h
Procedure: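 Single-dose cytotoxicity screen of the MMV Pandemic Response Box at 1 uM on human foreskin fibroblasts (HFF), 72 h at 37 C. Viability measured by MTT (OD 550 nm) and normalised to the DMSO control (% survival).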

Row | Compound | cell viability
1 | OB1OCc2c1ccc(Cl)c2F | 68.5%
2 | CCC[C@@H]1C[C@@H](C(=O)N[C@@H]([C@H]2O[C@H](SC)[C@H](O)[C@@H](O)[C@H]2O)[C@H](C)Cl)N(C)C1 | 66.8%
3 | O=C(Nc1ccc(N2CCN(C(=O)c3ccccc3)CC2)cc1)c1ccc2c(c1)OCO2 | 60.1%
4 | Cc1cc(NS(=O)(=O)c2ccc(-c3ccc(F)cc3F)cc2)no1 | 69.4%
5 | C[C@H]1[C@@H](c2cccc(C(F)(F)F)c2)OC(=O)N1C(=O)NCc1cncc2ccccc12 | 70%
6 | Nc1ccc(-c2nc3cc(C(F)(F)F)ccc3n2C23CC4CC(CC(C4)C2)C3)cc1 | 66.3%
7 | CCCCSc1nc(N)c2[nH]c(=O)c(=O)n(Cc3ccccc3)c2n1 | 67.5%
8 | CN(C/C=C/C#CC(C)(C)C)Cc1cccc2ccccc12 | 64.9%
9 | O=C(O)[C@H]1C2CCC(CC2)[C@@H]1Nc1nc(-c2c[nH]c3ncc(F)cc23)ncc1F | 67%
10 | Nc1cc(-c2nc3ccccc3[nH]2)n[nH]c1=O | 67.1%
11 | COc1ccc(COc2cc3oc(=O)c4cc(C(C)O)ccc4c3cc2OC)cc1 (stereo not drawn) | 57.3%
12 | CSC[C@H]1CN(Cc2c[nH]c3c(N)ncnc23)C[C@@H]1O | 61.5%
13 | O=C(O)c1cc(-c2ccccc2)nc2ccccc12 | 70.7%
14 | CCN(CC)CCn1c(=N)n(CC(O)COc2ccc(Cl)cc2Cl)c2ccccc21 (stereo not drawn) | 60.7%
15 | O=C(Nc1ccc(-c2ccccc2)cc1)C1=C(O)C(Cc2ccccc2)OC1=O (stereo not drawn) | 69.3%
16 | NCC(=O)Nc1ccc(-n2nc(C(F)(F)F)cc2-c2ccc3c(ccc4ccccc43)c2)cc1 | 80.7%
17 | N[C@H]1CCC[C@H]1C(=O)O | 70.6%
18 | CCCCN1C[C@H](O)[C@@H](O)[C@H](O)[C@H]1CO | 63.2%
19 | O=C(Nc1nnc(-c2ccccc2)o1)c1ccc(F)cc1 | 65.2%
20 | Cc1cc(C)n(O)c(=O)c1 | 68.5%
21 | CC1CCc2c(N3CCC(O)CC3)c(F)cc3c(=O)c(C(=O)O)cn1c23 (stereo not drawn) | 59.7%
22 | CCOC(=O)N1CCN(c2ccc(Cl)cc2)CC1 | 64%
23 | CCc1cc(CCC(=O)Nc2ccccc2O)c(O)nc1C | 71.2%
24 | C[C@H](NC(=O)C(=O)Nc1ccccc1C(C)(C)C)C(=O)N[C@@H](CC(=O)O)C(=O)COc1c(F)c(F)cc(F)c1F | 55.9%
25 | Fc1ccc2c(/C=C/c3cccnc3)c[nH]c2c1 | 63.2%
26 | CN(O)C(=O)c1cc2c(CN3CCC[C@H]3C(N)=O)cn(Cc3ccc(F)cc3)c2cn1 | 64.1%

Row | Compound | cell viability
27 | Cc1cc(Nc2ccc(F)cc2)nc(SCc2nc3ccccc3[nH]2)n1 | 66%
28 | Cc1c(OCC(F)(F)F)ccnc1C[S+]([O-])c1nc2ccccc2[nH]1 (stereo not drawn) | 66.4%
29 | CC(=O)Nc1cc(NS(=O)(=O)c2ccc(Cl)cc2)cc2c(Cl)[nH]nc12 | 67.2%
30 | NC(=S)N/N=C/c1ncccc1N | 65.3%
31 | O=C1c2cccc3cccc(c23)C(=O)N1CC1CO1 (stereo not drawn) | 63.8%
32 | CC[C@H]1OC(=O)[C@H](C)[C@@H](O[C@H]2C[C@@](C)(OC)[C@@H](O)[C@H](C)O2)[C@H](C)[C@@H](O[C@@H]2O[C@H](C)C[C@H](N(C)C)[C@H]2O)[C@](C)(O)C[C@@H](C)C(=O)[C@H](C)[C@@H](O)[C@]1(C)O | 71.6%
33 | COc1nc2ccc(Br)cc2cc1[C@@H](c1ccccc1)[C@@](O)(CCN(C)C)c1cccc2ccccc12 | 72.3%
34 | CCNC(=O)Nc1cc(-c2ccccc2)c(-c2cncc(C(=O)O)c2)cn1 | 63.8%
35 | CC(C)Nc1nc2cc(Cl)c(Cl)cc2n1[C@H]1O[C@@H](CO)[C@H](O)[C@@H]1O | 67.8%
36 | c1cc(CN2CCCNCCNCCCNCC2)ccc1CN1CCCNCCNCCCNCC1 | 63.9%
37 | CN1CCN(c2ccc3[nH]c(-c4ccc5[nH]c(-c6ccc(O)cc6)nc5c4)nc3c2)CC1 | 68.8%
38 | CC(C)Oc1ccc(-c2nc(-c3cccc4c3CC[C@@H]4NCCO)no2)cc1C#N | 65.4%
39 | Oc1c(C(Nc2ccccn2)c2ccccc2)ccc2cccnc12 (stereo not drawn) | 69.9%
40 | COC(=O)Nc1nc2cc(Sc3ccccc3)ccc2[nH]1 | 71.9%
41 | CS(=O)(=O)c1ccc(Oc2ccc(Cl)cc2)cc1 | 69.7%
42 | c1ccc(Cn2c(-c3ccccn3)nc3ccccc32)cc1 | 63.2%
43 | Fc1ccc(-c2nc(-c3c[nH]c4ccc(Br)cc34)[nH]c2-c2ccc(F)cc2)cc1 | 67.2%
44 | Nc1nc(-c2ccccc2)nc2[nH]nc(Nc3ccc(C(F)(F)F)cc3)c12 | 64.3%
45 | C[C@@H](c1nc(-c2ccc(C#N)cc2)cs1)[C@](O)(Cn1cncn1)c1ccc(F)cc1F | 62.9%
46 | CC(C)Nc1ncnc2c1cnn2-c1ccc(Cl)cc1 | 71.9%
47 | CC(C)(C)c1cc(CCC(=O)N2CCC2)cc(C(C)(C)C)c1O | 72.6%
48 | CC(=N)N1CC[C@H](SC2=C(C(=O)O)N3C(=O)[C@@H]([C@@H](C)O)[C@H]3C2)C1 | 63.8%
49 | O=C(Nc1nnc(-c2ccc(Cl)cc2)o1)c1ccc(F)cc1 | 65.9%
50 | O=C(O)c1cc(-c2ccc(Br)cc2)nc2ccc(Cl)cc12 | 57.6%
51 | O=C(NCc1cccc2ccccc12)c1cccs1 | 66%
52 | CC(=O)N1CCN(c2ccc(OCC3COC(Cn4ccnc4)(c4ccc(Cl)cc4Cl)O3)cc2)CC1 (stereo not drawn) | 62.9%

Row | Compound | cell viability
53 | O=S(=O)(Nc1ccc(O)cc1)c1cccc2cccnc12 | 66.5%
54 | CO[C@@]1(NC(=O)Cc2cccs2)C(=O)N2C(C(=O)O)=C(COC(N)=O)CS[C@@H]21 | 63.7%
55 | Cc1nc2ccc(Cl)cc2c(-c2ccccc2)c1CC(=O)O | 77%
56 | CCC(C)n1ncn(-c2ccc(N3CCN(c4ccc(OCC5COC(Cn6cncn6)(c6ccc(Cl)cc6Cl)O5)cc4)CC3)cc2)c1=O (stereo not drawn) | 78.2%
57 | COc1ccc(C(C)(C)C)cc1NC(=O)C(=O)c1ccc(OCCN2CCOCC2)c2ccccc12 | 69.1%
58 | O=C(O)c1ccc(-n2nc(-c3ccccc3O)nc2-c2ccccc2O)cc1 | 76.7%
59 | Nc1nc(NC2Cc3ccc(F)cc3C2)nc(N2CCCCC2)n1 (stereo not drawn) | 72.4%
60 | O=C(N[C@H](Cc1cccc2ccccc12)C(=O)NCCc1c[nH]cn1)C1Cc2ccccc2C1 | 62.3%
61 | N#C/C(=C1/SC[C@H](c2ccc(Cl)cc2Cl)S1)n1ccnc1 | 74.7%
62 | O=C(Nc1ccccc1C(=O)O)c1cccc(Oc2ccccc2)c1 | 67.4%
63 | C[C@@H](O)[C@H](N)C(=O)NS(=O)(=O)c1cccc(-c2ccc3[nH]ncc3c2)c1 | 63.3%
64 | CCc1nc(N)nc(N)c1C#CCc1ccccc1 | 69.3%
65 | Nc1nc(-c2ccccc2)nc2c1ncn2[C@@H]1O[C@H](COS(=O)(=O)NC(=O)c2ccccc2O)[C@@H](O)[C@H]1O | 72.2%
66 | CN(C)c1[nH]c(=O)ncc1F | 72%
67 | O=C(Nc1ccc(F)cc1)c1nn(-c2ccccc2)c(=O)cc1Cl | 71%
68 | Clc1ccc(COC(Cn2ccnc2)c2ccc(Cl)cc2Cl)c(Cl)c1 (stereo not drawn) | 66.8%
69 | CCOCc1nc2c(N)nc3ccccc3c2n1CC(C)(C)O | 70.5%
70 | CC(=O)Oc1ccccc1C(=O)Nc1ncc([N+](=O)[O-])s1 | 62.8%
71 | CC(=O)NC[C@H]1CN(c2ccc(N3CCSCC3)c(F)c2)C(=O)O1 | 67.2%
72 | COc1ccc2nc(-c3ccccc3)cc(O)c2c1 | 75%
73 | COC(=O)Nc1nc2c(C)cccc2[nH]1 | 69.3%
74 | NNC(=O)c1ccncc1 | 62.8%
75 | CCCCCCC1c2ccc(O)cc2Oc2cc(O)ccc21 | 72.2%
76 | CCCCc1ccc(-c2cc(C(=O)O)cc(-c3ccc(Cl)cc3)n2)cc1 | 68.9%
77 | CC(C)(C)c1ccc(Oc2ccc(N)cc2)cc1 | 68.3%
78 | c1ccc(-c2nnc3c4ccccc4c(N4CCNCC4)nn23)cc1 | 73.2%

Row | Compound | cell viability
79 | O=C(Nc1[nH]c(=O)ncc1F)c1ccccc1 | 64.8%
80 | COc1c(F)c(F)cc2c(=O)c(C(=O)O)cn(C3CC3)c12 | 69.4%
81 | C[C@@H](NC(=O)c1ccccc1-c1ccccc1)B(O)O | 59.6%
82 | COc1ccc(SCC(=O)N2c3ccccc3Sc3ccccc32)cc1 | 69.2%
83 | O=C(O)CSc1cc(NS(=O)(=O)c2cccc3cccnc23)c2ccccc2c1O | 59.6%
84 | O=[N+]([O-])c1ccc2c(CCc3c[nH]c4ccccc34)c[nH]c2c1 | 61.9%
85 | COc1cc(Cc2cnc(N)nc2N)cc(OC)c1OC | 64.8%
86 | OC(Cn1cncn1)(Cn1cncn1)c1ccc(F)cc1F | 66.7%
87 | CCCCC(CC)CNC(=N)NC(=N)NCCCCCCNC(=N)NC(=N)NCC(CC)CCCC (stereo not drawn) | 63.4%
88 | NC1C2CC3CC(C2)CC1C3 (stereo not drawn) | 66.1%
89 | NC(=O)c1cnccn1 | 68.1%
90 | O=c1cc(NCCCN[C@@H]2CCOc3c(Br)cc(Br)cc32)[nH]c2ccsc12 | 79.4%
91 | Cc1ccc(N2CCC(CCOc3ccc(S(C)(=O)=O)cc3)CC2)nn1 | 68.1%
92 | Cc1ccc(NC(=O)c2ccc(CN3CCN(C)CC3)cc2)cc1Nc1nccc(-c2cccnc2)n1 | 50.1%
93 | CCC(C)(C)c1ccc(CC(C)CN2C[C@@H](C)O[C@@H](C)C2)cc1 (stereo partly drawn) | 65%
94 | CCc1nc2ccccn2c1C(=O)NCc1ccccc1 | 66.8%
95 | COc1cc(Cc2cc(N)nc(N)n2)cc(OC)c1OC | 65.1%
96 | Cc1nc(-c2ccc(C3N(C)c4ccc(F)cc4C(=O)N3c3ccccc3)s2)cs1 (stereo not drawn) | 65.2%
97 | O=c1[nH]c(=O)n(Cc2cccc(Oc3ccccc3)c2)cc1Nc1ccccc1 | 63.8%
98 | O=C(O)C[C@H]1CC[C@H](c2ccc(-c3ccc(Nc4ccc(C(F)(F)F)nc4)cn3)cc2)CC1 | 67.6%
99 | Cc1ncc([N+](=O)[O-])n1CC(O)CN1CCOCC1 (stereo not drawn) | 61.1%
100 | O=C(N[C@H](CCS)C(=O)N[C@H](Cc1ccccc1)C(=O)O)c1cc2ccccc2[nH]1 | 67.6%
101 | CC(=O)N1c2ccccc2NC2=C(C(=O)CC(C)(C)C2)C1c1ccc(OCc2ccccc2)cc1 (stereo not drawn) | 70.4%
102 | CCOC(=O)N[C@@H]1CC[C@@H]2[C@@H](C1)C[C@H]1C(=O)O[C@H](C)[C@H]1[C@H]2/C=C/c1ccc(-c2cccc(F)c2)cn1 | 55.3%
103 | Cc1c(N)cccc1Cn1ccc(OCCc2cccs2)cc1=O | 60.5%
